“And” between values parts separate entries of the source, which are not always exact repeats. Equal entries are not always repeated. The source made the active and inactive calls. How the calls were made is not given here.
Assay: inhibition of Brca1/Bard1 split-luciferase complementation, confirmation, counter-screen for Mdm2/MdmX interaction inhibitor project, luminescence, single concentration (AID 504668)
Conditions: Brca1/Bard1 bimolecular luciferase complementation counterscreen, at 8 µM, hits give high values

| Structure (SMILES) | inhibition |
| --- | --- |
| S=C(Nc1ccc(Cl)c(Cl)c1)NC1CCN(Cc2ccccc2)CC1 | 28.5% (active) |
| Cn1ccc2cc(-c3ccc4ncnc(NCc5cccs5)c4c3)ccc21 | 25% (active) |
| CCN1CCN(CCNC(=O)c2ccc(/C=C3/Sc4ccccc4N(Cc4cccc(C)c4)C3=O)cc2)CC1 | 27.6% (active) |
| O=C(CCl)N1N=C(c2ccco2)CC1c1ccco1 (stereo not given) | 31.2% (active) |
| CC(C)(C)c1ccc(-c2nnc3sc(-c4ccccn4)nn23)cc1 | 30.2% (active) |
| CC(=O)OC[C@H]1O[C@@H](n2ncc(=O)[nH]c2=O)[C@H](OC(C)=O)[C@@H]1OC(C)=O | 31.6% (active) |
| CCc1ccc(NC(=O)[C@H](Cc2c[nH]c3ccccc23)NC(=O)[C@@H]2Cc3ccccc3CN2)cc1 | 24.1% (active) |
| Cc1cc(C2CCCCC2)n(O)c(=O)c1 | 32.2% (active) |
| CC1CCN(S(=O)(=O)c2ccc(C(=O)Nc3nnc(-c4ccco4)o3)cc2)CC1 | 34.2% (active) |
| O=C(N/N=C\c1c(O)ccc2ccccc12)c1ccc(O)cc1 | 31.7% (active) |
| COc1ccc(-c2oc3cc(OC)c(O)c(OC)c3c(=O)c2OC)cc1O | 28.4% (active) |
| Cc1nc(NC(=O)/C=C/c2ccccc2)n[nH]1 | 32.9% (active) |
| C/C(=N\NC(=O)c1nnn(-c2nonc2N)c1CN(C)c1ccccc1)c1ccccc1O | 30.5% (active) |
| O=c1c2ccccc2nc(/C=C/c2cc(Br)ccc2O)n1CCO | 32.4% (active) |
| CCOC(=O)c1cccc2c1-c1ccccc1/C2=N/O | 30.6% (active) |
| CC(C)CC(=O)NC(c1cccs1)c1ccc2cccnc2c1O (stereo not given) | 25.3% (active) |
| COc1ccc([C@@H]2[C@@H]3C(=O)N(C(C)(C)C)C(=O)[C@@H]3[C@]3(Cc4ccccc4)C(=O)N(c4ccc(Br)cc4)C(=O)N23)cc1 | 35.6% (active) |
| CCOc1ccccc1CNC(=O)C1CCCN(c2nnc(C)c3c(C)n(-c4ccccc4)nc23)C1 (stereo not given) | 33.6% (active) |
| CCN1/C(=C/C=C/c2oc3ccc4ccccc4c3[n+]2CC)Oc2ccc3ccccc3c21 | 28.6% (active) |
| O=C(CCl)Nc1cccc(S(=O)(=O)NC2=NCCCCC2)c1 | 35.8% (active) |

| Structure (SMILES) | inhibition |
| --- | --- |
| CCOc1cc(CNCCO)cc(Br)c1OCc1ccc(Cl)cc1Cl | 25.5% (active) |
| O=C(CCl)Nc1cccc(S(=O)(=O)N2CCCCCC2)c1 | 24% (active) |
| CC(C)C(=O)NC(c1ccco1)c1ccc2cccnc2c1O (stereo not given) | 24% (active) |
| CCCCCCCCCCOC(=O)Cn1c(COc2cccc(C)c2)[n+](C)c2ccccc21 | 24.9% (active) |
| O=[N+]([O-])c1ccc(N=Nc2ccc(O)cc2O)cc1 | 29.5% (active) |
| O=C(/C=C/c1ccc2ccccc2n1)N1CCN(S(=O)(=O)c2ccccc2F)CC1 | 25.5% (active) |
| O=C(N/N=C/c1ccccc1O)c1cccc(C(F)(F)F)c1 | 35.8% (active) |
| COc1ccc(-c2nc(CN3CCN(c4cc(C)nc(C)c4)CC3)c(C)o2)c2ccccc12 | 34.4% (active) |
| CC1CCN(Cc2c(C(=O)N/N=C/c3ccccc3O)nnn2-c2nonc2N)CC1 | 32.5% (active) |
| C1CCC(C(CC2CCCCN2)C2CCCCC2)CC1 (stereo not given) | 35.2% (active) and 23.8% (active) |
| COc1ccc(C2Oc3ccccc3C3=C2C(c2cccs2)n2ncnc2N3)cc1 (stereo not given) | 29.5% (active) |
| COc1ccc(-n2c(C)c([N+](=O)[O-])c3ccc(O)c(CN4CCCCC4)c32)cc1 | 28.9% (active) |
| CCN(CC)Cc1c(O)ccc2c1O/C(=C\C=C\c1ccccc1)C2=O | 25.3% (active) |
| C/C(=N\NC(=O)c1cccc2ccccc12)c1ccccn1 | 29.9% (active) |
| CCCNC(=O)c1ccc2c(=O)c(O)c(-c3cccc(Br)c3)[nH]c2c1 | 31.4% (active) |
| Cc1sc2ncn(CC(=O)NCCCC(=O)Nc3ccc(C(C)C)cc3)c(=O)c2c1C | 29.2% (active) |
| CCC(C)Nc1nc(-c2ccccn2)nc2ccccc12 (stereo not given) | 29.2% (active) |
| COc1ccccc1-c1cc(C(F)(F)F)nc(S(=O)(=O)CCCC(=O)NC(C)C)n1 | 31.4% (active) |
| CC(=O)NC(c1cccc([N+](=O)[O-])c1)c1ccc2cccnc2c1O (stereo not given) | 23.7% (active) |
| COc1ccc(-n2c(SCC(=O)Nc3ncc(Cl)cc3Cl)nc3ccccc32)cc1 | 29.2% (active) |
